Results filed as inconclusive are left out. Active and inactive are the calls of the source. How the source made its calls: active means hit-call score of the fitted dose curve at least 0.9, where 1 is the maximum; inconclusive means response in the unintended direction; inactive means score below 0.9.
Assay: TOX21_p53_BLA_p2_viability: Viability Assessment in the Tox21 HCT-116 p53 Agonism Beta-lactamase Assay, Phase 2 (AID 2283591);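 further: compound exposure lasted 16 h at 37 °C; actives lower the ATP signal meaning cytotoxicity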
Method in brief: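 HCT116 p53-bla cells, 4000/well, dosed after 5 h plating (217-fold dilution of DMSO stocks) and incubated 16 h at 37C. Viability taken as cellular ATP by CellTiter-Glo luminescence after 30 min RT; signal loss marks cytotoxicity.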

SMILES | outcome | AC50
CC[C@@H]([C@H](C)O)n1ncn(-c2ccc(N3CCN(c4ccc(OC[C@@H]5CO[C@@](Cn6cncn6)(c6ccc(F)cc6F)C5)cc4)CC3)cc2)c1=O | inactive | –
O=C(O)CCCC/C=C(\c1ccccc1)c1cccnc1 | inactive | –
COc1ccc(CCN(C)CCCC(C#N)(c2cc(OC)c(OC)c(OC)c2)C(C)C)cc1OC (centres undefined) | inactive | –
CCN(O)CC | inactive | –
CCOC(=O)c1cccnc1 | inactive | –
CCCCCCCCCCCBr | inactive | –
CC(C)(C(=O)c1cccnc1)c1cccnc1 | inactive | –
CN1CCN(C2Cc3ccccc3Sc3ccc(Cl)cc32)CC1 (centres undefined) | – | 34.4 µM (active)
O=S(=O)(O)c1ccc2c(N=Nc3ccc(S(=O)(=O)O)c4ccccc34)c(O)c(S(=O)(=O)O)cc2c1 | inactive | –
CC1(C)S[C@@H]2[C@H](N3C(=O)C(c4ccccc4)NC3(C)C)C(=O)N2[C@H]1C(=O)O (some centres undefined) | inactive | –
CO[C@@H]1[C@@H](O[C@@H]2O[C@H](C)[C@@H](O[C@H]3C[C@@](C)(O)[C@@H](O)[C@H](C)O3)[C@H](N(C)C)[C@H]2O)[C@@H](CC=O)C[C@@H](C)[C@@H](O[C@@H]2CC[C@H](N(C)C)[C@@H](C)O2)/C=C/C=C/C[C@@H](C)OC(=O)C[C@H]1OC(C)=O | inactive | –
Cc1nc(C)c(C)nc1C | inactive | –
C[C@@H]1C[C@H]2[C@@H]3CCC4=CC(=O)C=C[C@]4(C)[C@@]3(Cl)[C@@H](O)C[C@]2(C)[C@@]1(OC(=O)c1ccco1)C(=O)CCl | inactive | –
CCOC(=O)Cc1ccc(-c2ccccc2)cc1 | inactive | –
COCCOC(=O)C1=C(C)NC(C)=C(C(=O)OC(C)C)C1c1cccc([N+](=O)[O-])c1 (centres undefined) | inactive | –
OCC(S)CS (centres undefined) | inactive | –
CCCCCCC | inactive | –
CCCCC(=O)OCC(=O)[C@H]1[C@H](C)C[C@H]2[C@@H]3C[C@H](F)C4=CC(=O)C=C[C@]4(C)[C@@]3(F)[C@@H](O)C[C@@]21C | inactive | –
CC(CCl)OC(C)CCl (centres undefined) | inactive | –
OC(CCN1CCCCC1)(c1ccccc1)C1CC2C=CC1C2 (centres undefined) | inactive | –

SMILES | outcome | AC50
Cc1nc2ccccn2c(=O)c1CCN1CCC(C(=O)c2ccc(F)cc2)CC1 | inactive | –
CC(C)(C)NCC(O)COc1ccc(NC(=O)NC2CCCCC2)cc1 (centres undefined) | inactive | –
NS(=O)(=O)c1cc(C2(O)NC(=O)c3ccccc32)ccc1Cl (centres undefined) | inactive | –
CCC(=O)OCC(=O)[C@@]1(OC(=O)CC)[C@H](C)C[C@H]2[C@@H]3CCC4=CC(=O)C=C[C@]4(C)[C@@]3(F)[C@@H](O)C[C@@]21C | inactive | –
C[C@]12CCC(=O)C=C1C=C[C@@H]1[C@@H]2CC[C@@]2(C)[C@H]1CC[C@@]21CCC(=O)O1 | inactive | –
C=C1CC2C3CCC4=CC(=O)C=C[C@]4(C)[C@@]3(F)[C@@H](O)C[C@]2(C)[C@@]1(O)C(=O)COC(C)=O (some centres undefined) | inactive | –
Cc1c(C)c2c(c(C)c1OC(=O)CCC(=O)OCCO)CCC(C)(CCCC(C)CCCC(C)CCCC(C)C)O2 (centres undefined) | inactive | –
CC(=O)c1ccc2c(c1)N(CCCN1CCN(CCO)CC1)c1ccccc1S2 | inactive | –
CC(C(=O)O)c1ccc(N2Cc3ccccc3C2=O)cc1 (centres undefined) | inactive | –
C[C@H](CCC(=O)O)[C@H]1CC[C@H]2[C@@H]3[C@H](O)C[C@@H]4C[C@H](O)CC[C@]4(C)[C@H]3C[C@H](O)[C@]12C | inactive | –
CCCCCCCCCCCCCC[N+](C)(C)Cc1ccccc1 | inactive | –
CC(=NO)C(C)=NO | inactive | –
CCCC(=O)CC | inactive | –
Nc1ccc(NC(=O)c2ccc(N)cc2)cc1 | inactive | –
CC(=O)OCC(=O)[C@@]1(OC(C)=O)[C@@H](C)C[C@H]2[C@@H]3C[C@H](F)C4=CC(=O)C=C[C@]4(C)[C@@]3(F)[C@@H](O)C[C@@]21C | inactive | –
CC1CCCNC1 (centres undefined) | inactive | –
CC(C)[N+](C)(C)CC(O)COc1cccc2ccccc12 (centres undefined) | inactive | –
CC(=O)c1ccc2c(c1)N(CCCN1CCC(CCO)CC1)c1ccccc1S2 | inactive | –
O=P(O)(O)CP(=O)(O)O | inactive | –
